The whole screen tested about 310,000 compounds, of which about 14,000 (4.5%) showed an effect of 50% or more. Effects have a minus sign here. For the sample, strong results were picked, then their nearest neighbours and some compounds at random.
Each compound was assayed against human ether-à-go-go-related gene (hERG) potassium channel (human, UniProt Q12809) (assay: primary screen, population patch clamp on CHO cells stably expressing hERG; higher = less effect of the substance).
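Also: peak tail current of the secondary pulse compared with the same well before compound.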

human ether-à-go-go-related gene (hERG) potassium channel, sequence (Q12809 whole entry, looked up): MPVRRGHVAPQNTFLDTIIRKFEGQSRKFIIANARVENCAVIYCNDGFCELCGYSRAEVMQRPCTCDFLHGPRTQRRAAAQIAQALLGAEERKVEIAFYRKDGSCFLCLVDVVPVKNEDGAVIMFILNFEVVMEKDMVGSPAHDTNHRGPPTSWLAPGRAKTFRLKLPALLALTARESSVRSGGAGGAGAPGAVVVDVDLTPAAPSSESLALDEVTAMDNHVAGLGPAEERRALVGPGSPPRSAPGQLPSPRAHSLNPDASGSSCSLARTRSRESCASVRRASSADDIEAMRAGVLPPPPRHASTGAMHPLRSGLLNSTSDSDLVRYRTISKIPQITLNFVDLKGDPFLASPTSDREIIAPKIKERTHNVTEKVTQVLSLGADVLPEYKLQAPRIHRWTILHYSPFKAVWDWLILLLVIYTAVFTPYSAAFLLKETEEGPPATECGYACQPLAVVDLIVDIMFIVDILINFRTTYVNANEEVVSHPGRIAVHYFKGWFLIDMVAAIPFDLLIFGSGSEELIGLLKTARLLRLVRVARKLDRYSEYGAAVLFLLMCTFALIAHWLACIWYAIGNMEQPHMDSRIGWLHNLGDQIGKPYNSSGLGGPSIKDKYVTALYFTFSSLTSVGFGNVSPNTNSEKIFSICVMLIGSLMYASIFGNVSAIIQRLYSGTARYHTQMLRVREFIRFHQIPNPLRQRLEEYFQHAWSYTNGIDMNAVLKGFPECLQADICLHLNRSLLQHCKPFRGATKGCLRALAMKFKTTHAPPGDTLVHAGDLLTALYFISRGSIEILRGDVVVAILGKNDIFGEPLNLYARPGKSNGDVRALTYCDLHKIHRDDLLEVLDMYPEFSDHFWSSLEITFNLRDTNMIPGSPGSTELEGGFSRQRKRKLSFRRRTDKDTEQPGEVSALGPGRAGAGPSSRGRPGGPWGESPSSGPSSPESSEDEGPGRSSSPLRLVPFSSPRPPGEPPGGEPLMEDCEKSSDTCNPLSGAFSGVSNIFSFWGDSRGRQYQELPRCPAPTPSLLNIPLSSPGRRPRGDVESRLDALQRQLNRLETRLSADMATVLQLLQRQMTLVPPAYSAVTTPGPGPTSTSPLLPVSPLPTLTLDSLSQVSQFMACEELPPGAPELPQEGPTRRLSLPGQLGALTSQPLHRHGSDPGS

SMILES	hERG current change (%, negative = inhibition) at 10uM
O=C(Nc1ccccc1)c1ccc(Br)c(S(=O)(=O)Nc2ccccn2)c1	14.5%
Cc1ccc(C(=O)c2cc([N+](=O)[O-])ccc2N2CCCCC2)cc1C	6.24%
CCOc1cc(S(=O)(=O)NC2CC(C)(C)NC(C)(C)C2)ccc1F	-9.91%
COc1ccc(CCNC(=O)C2CCCN2C(=O)Nc2ccc(F)cc2)cc1OC (centres unmarked)	16.5%
Cc1ccccc1OCC(=O)N1CCCCCCC1	1.22%
CCN(CCNC(=O)C1CCN(S(=O)(=O)c2c(C)noc2C)CC1)c1ccccc1	-1.06%
CCOC(=O)C1CCN(CCC(=O)Nc2ccccc2Cl)CC1.Cl	-19.3%
Cc1ccc(C(=O)N/C(=C\c2ccccc2)C(=O)NCc2cccnc2)cc1	-71.9%
COC(=O)c1c(NC(C)=O)sc2c1CCN(Cc1ccccc1)C2.Cl	-9.29%
Cc1ccc(CNC(=O)CCC2CCCN(Cc3ccc4cccc(F)c4n3)C2)o1 (centres unmarked)	-52.1%
CCOc1ccc(-n2c(Cc3ccccc3)nnc2SCc2c(C)noc2C)cc1	-74.1%
Cc1ccc(NC(=O)c2cccs2)cc1S(=O)(=O)Nc1cccc(Cl)c1	8.25%
O=C(O)c1ccc(NCc2cccnc2)c([N+](=O)[O-])c1	30%
COc1ccccc1NS(=O)(=O)c1cc(C(=O)NCC2CCCO2)ccc1C (centres unmarked)	-36.8%
O=C(Nc1ccccc1)N1CCC(c2ccccc2)C1 (centres unmarked)	-4.49%
COCCn1c(=N)c(C(=O)NCCc2ccc(OC)cc2)cc2c(=O)n3cccc(C)c3nc21	-84.8%
Cc1cc(Cc2ccc([N+](=O)[O-])cc2)c(C)cn1	-57.8%
COc1ccc(S(=O)(=O)Cc2ccc(C(=O)NCCc3cc(OC)ccc3OC)o2)cc1	-39.6%
CSc1nc(NCc2ccccc2)c2c3c(sc2n1)CN(C)CC3	-78%
Brc1cccc(-c2nnc3n2CCC3)c1	2.98%
O=C(NCCc1ccncc1)Nc1cccc(Cl)c1	-3.75%
COc1ccc(OC)c(NC(=O)C(=O)NNC(=O)c2cccs2)c1	10.9%
Cc1ccc(Cl)cc1N1CCN(CC(O)COC(C)C)CC1.Cl (centres unmarked)	-63.7%

SMILES	hERG current change (%, negative = inhibition) at 10uM
Cc1cccn2c(=O)c3cc(C(=O)NCC4CCCO4)c(=N)n(CC4CCCO4)c3nc12 (centres unmarked)	-81.9%
CCOC(=O)N1CCC(c2cc(=O)n3[nH]cc(C(=O)OC)c3n2)CC1	9.34%
Cc1c(C(=O)N2CCCCC2)c(S(=O)(=O)N(C)Cc2ccccc2)c(C)n1C	2.66%
Nc1nc(NCc2ccco2)nc(N2CCN(Cc3ccccc3)CC2)c1[N+](=O)[O-]	-41.9%
Cc1c(C(=O)Nc2ccccc2)sc2nc(-c3ccccc3)cn12	-4.89%
Cc1ccc(C)c(OCC(O)CN2CCC(Cc3ccccc3)CC2)c1.Cl (centres unmarked)	-67.6%
CC(C)CN(C(=O)CCC(=O)OCC(=O)N(C)c1ccccc1)c1c(N)n(CC(C)C)c(=O)[nH]c1=O	10.7%
Cc1nn(C)cc1CN1CCC(n2nccc2NC(=O)CCCc2ccccc2)CC1	-3.27%
COc1ccccc1CC(=O)NC1CCCc2ccccc21 (centres unmarked)	-32.8%
CCCCc1cc(=O)oc2cc(C)cc(OCC(=O)NCc3ccncc3)c12	-84.1%
CCC(=O)N1CCc2cc(OC)c(OC)cc2C1COc1ccc(C(=O)OC)cc1 (centres unmarked)	-1.37%
O=C(NC(=S)Nc1ccccc1)c1cc([N+](=O)[O-])ccc1N1CCOCC1	6.13%
Cc1c(O)ccc2c(=O)c(-c3nncn3-c3ccccc3)coc12	21.2%
CC(C)C[C@@H](COc1ccccc1)N1CCN(CC(C)C)CCC1=O	-48.5%
COc1ccc(C(C)NC(=S)NCc2ccc(F)cc2)cc1OC (centres unmarked)	-5.63%
Cc1ccc(-n2nc3c(=O)n(CCCC(=O)NCc4cccc(F)c4)nc(C)c3c2C)cc1	-21.7%
Cc1cccc(CC(=O)N2CCC(N3CCC(C(=O)N4CCOCC4)CC3)CC2)c1	0.701%
Cc1ccccc1OS(=O)(=O)c1cn(C)c(=O)n(C)c1=O	11.4%
CN(C)C1=NC[C@H](Cc2ccccc2)N1CCCC1CCCC1	-71.2%
Br.N=C1CCCN1CC(=O)c1ccc(Cl)cc1	1.8%
O=C(Cn1c(=O)n(Cc2ccco2)c(=O)c2ccccc21)NCC1CCCO1 (centres unmarked)	2.5%
CCC(C)C1Nc2ccc(C(=O)NCCc3ccc(OC)c(OC)c3)cc2NC1=O (centres unmarked)	20.4%
Cl.c1ccc(Nc2c3c(nc4ccccc24)CCC3)cc1	-76.2%

SMILES	hERG current change (%, negative = inhibition) at 10uM
CC1CC(C)CN(C(=O)c2nn(C)c3c2CS(=O)(=O)c2ccccc2-3)C1 (centres unmarked)	-12.7%
O=C(N/N=C\c1c(O)ccc2ccccc12)c1ccc(O)cc1	14.3%
CC(C)CN(CC(C)C)CC(O)COc1ccc([N+](=O)[O-])cc1.Cl (centres unmarked)	-66.8%
COc1cc(-c2nc(C(=O)NC3CCCCC3)cc3c2[nH]c2ccccc23)cc(OC)c1OC	-8.67%
O=C(CN1CCC(n2nnc3cc(F)ccc32)CC1)N1CCCc2ccccc21	-64.2%
CN(C)CC/C=C1/c2ccc(F)cc2Sc2ccc(Cl)cc21.Cl	5.06%
O=C(Cc1cccs1)N1CCCC(c2nc3c(nnn3Cc3ccc(F)cc3)c(=O)[nH]2)C1 (centres unmarked)	-35.1%
COc1cccc(OCC(O)CN2CCN(c3ncccn3)CC2)c1.Cl (centres unmarked)	-11%
O=C(NCc1ccccc1Cl)c1cccc(NC2=NC3CS(=O)(=O)CC3S2)c1 (centres unmarked)	13.1%
CCN(CC)c1ccc(NC(=O)Nc2cccc3ccccc23)cc1	7.7%
C=CCNC(=O)C1CCN(S(=O)(=O)c2ccccc2)CC1	-2.98%
CCOC(=O)C1CCCN(C/C=C/c2ccccc2)C1 (centres unmarked)	-24.5%
O=P(C(=Nc1ccc(Cl)cc1)N1CCOCC1)(N1CCOCC1)N1CCOCC1	-17.6%
CCCCN(CCCC)CC(O)Cn1c2ccccc2c(=O)c2ccccc21 (centres unmarked)	-68%
CSCCCN1CCC(n2nccc2NC(=O)CCCc2ccccc2)CC1	-62.5%
Fc1cccc(Cl)c1CSc1nnc(CNc2ccccc2)o1	-21.5%
Cc1cnc(NC(=O)CSc2nnc(Cc3ccccc3)n2C)s1	-12.1%
CN(C)c1ccc(NS(=O)(=O)c2ccc(-c3csnn3)cc2)cc1	13.1%
CC1CCCCC1NCC(=O)NCc1ccc(F)cc1.O=C(O)C(=O)O (centres unmarked)	-8.33%
CCN(CC(=O)Nc1ccc(N2CCOCC2)cc1)C(=O)Cc1ccccc1	3.76%
COc1ccc(CNCCc2ccc(Cl)cc2Cl)cc1	-22.2%
Cc1ccc(S(=O)(=O)Cc2ccc(C(=O)NCCCN3CCN(C)CC3)o2)cc1	15.6%
CCC(=O)Nc1cc(Cl)ccc1N1CCN(C(=O)CC)CC1	-24.9%

SMILES	hERG current change (%, negative = inhibition) at 10uM
COc1ccc(-n2c(SCC#N)nnc2-c2cccnc2)cc1	-34%
Cc1ccc(CNC(=O)C2CCN(c3nn4c(=O)cc(C)nc4s3)CC2)cc1	-41.9%
CN(CCCNC(=O)COc1cc(=O)n(C)c2ccccc12)Cc1ccccc1	-18.1%
COc1ccc(N2CCN(CCC(O)c3ccc4ccccc4c3)CC2)cc1 (centres unmarked)	-68.3%
CC1CC1C(=O)OCC(=O)Nc1cccc(S(=O)(=O)NC2=NCCCCC2)c1 (centres unmarked)	-7.64%
O=C(O)c1ccc(COc2ccc([N+](=O)[O-])cc2)o1	23.2%
CCOC(=O)/C(C#N)=C\c1ccc(N2CCN(C)CC2)cc1	-38.2%
COc1ccccc1NC(=O)Cn1cnc2c1c(=O)n(C)c(=O)n2C	17.9%
CCOC(=O)c1cc(-c2ccc3c(c2)OCCO3)nc2c1c(C)nn2CCC#N	3.85%
Clc1ccc(Cn2ncc3c(NCc4ccccc4)ncnc32)cc1	-1.94%
COc1cc2ccccc2cc1C(=O)NCCCN1CCOCC1	-5.9%
CC(=O)N1c2ccccc2CCc2ccc([N+](=O)[O-])cc21	2.5%
CC(C)c1ccc(OCC(O)CN2CCN(c3ccccn3)CC2)cc1.Cl (centres unmarked)	-63.7%
O.O=C([O-])c1ccn2c(C(=O)c3ccccc3)c(-c3ccccc3)cc2c1	12.8%
CCOC(=O)c1cc(NC(=O)CN2CCCC2)cc(C(=O)OCC)c1	-16.2%
COc1ccccc1CNC(=O)C1CCN(S(=O)(=O)c2ccc(-n3cnnn3)cc2)CC1	-66.9%
COc1ccccc1NC(=O)/C=C/c1ccc2c(c1)OCO2	-8.32%
Cc1csc(NC(=O)CSc2nnc(-c3ccncc3)n2C)n1	-17.5%
Cc1ccccc1S(=O)(=O)N(CC(O)CN1C(=O)NC(C)(C)C1=O)c1ccccc1 (centres unmarked)	1.47%
CC1CCc2c(sc3nc(CN4CCOCC4)nc(N4CCc5ccccc5C4)c23)C1 (centres unmarked)	-8.23%
